# From PubChem BioAssay AID686979 (National Center for Advancing Translational Sciences (NCATS), 2013)
# Several values for one entry are separate records, joined by “and”; a condition that tells them apart may be missing. Equal entries are not always repeated. Screen size: about 420,000 compounds; about 50,000 (12%) were called active. Not shown: some 26% with an inconclusive outcome. Calls come from the whole dose curve; as a rule, active = well fitted inhibition curve with a large enough effect; inconclusive = small, poorly fitted or top-dose-only effect; inactive = flat fitted curve, though single readings scatter. The sample as a whole holds a higher share of actives than the screen did. Some compounds were tested as several samples or in several runs, with calls that do not always agree.
# Test: qHTS for Inhibitors of human tyrosyl-DNA phosphodiesterase 1 (TDP1): qHTS in cells in presence of CPT; note: nearly all actives have a fitted effect of over 55% in size
# Conditions: chicken DT40 Tdp1-/-;hTDP1 cells + 20 nM CPT, ATP luminescence, 48 h; series mostly up to 46.2 µM; activity change, negative = growth inhibition: at the top concentration
# From the text: Human tyrosyl-DNA phosphodiesterase 1 (TDP1) is a novel repair gene, and we propose to use it as a new target for anticancer drug development. TDP1 is not an essential protein, but under treatment with topoisomerase I poison (camptothecin: CPT), TDP1 works as a critical factor for cell survival. To directly identify novel TDP1 inhibitors active in a cellular environment, we have knocked-out the Tdp1 gene in chicken DT40 cells (Tdp1-/-) and generated a complemented counterpart cells that contains a stable transfection of the human TDP1 gene (Tdp1-/-;hTDP1 cells). For the primary screen, Tdp1-/-;hTDP1 cells will be exposed to small molecules in the presence or absence of CPT, and their growth kinetics will be evaluated after 48 hours by measuring ATP activity. […] The hit compounds will then be evaluated in the presence or absence of CPT using Tdp1-/- cells. […] In tertiary assays, biochemical gel-based assays will be used to assess whether the hit compounds specifically target TDP1. To this end, we have screened this cell line against the MLSMR in two primary screens. In one screen we add CPT and in the other we screen in the absence of CPT; this AID represents the screen where CPT was present. NIH Chemical Genomics Center [NCGC] NIH Molecular Libraries Probe Centers Network [MLPCN] MLPCN Grant: MH095538 Assay Submitter (PI): Yves Pommier, NCI
# DT40-hTDP1 cells with 20 nM Camptothecin (add 20 microL of 1 mM CPT stock in 1 L of cell culture medium) were dispensed at 400 cells/5microL/well in tissue culture treated 1536-well white wall/solid bottom assay plates (Greiner Bio-One North America, NC, U.S.A.) using a Multidrop Combi 8 channel dispenser (Thermo Fisher, Waltham, MA, USA). 23 nL compounds and controls were transferred using the pin tool (Kalypsys, San Diego, CA, USA) to the assay plates. The assay plates were then incubated at 37 masculineC for a minimum 48 hr. Three microL of Cell Titer Glo solution was added to the plates and incubated at RT in dark for 30 min. Luminescence was read using ViewLux (Perkin Elmer) with 1 sec exposure slow speed, high gain and 2x binning.
# % is set by controls: 0 for no effect and ±100 for the full control effect; potency is the fitted concentration of half-maximal effect.
Compound,"activity change, negative = growth inhibition",Potency
CC(C)NS(=O)(=O)c1ccc(CCC(=O)N2CCOCC2)cc1,0.0285% (inactive),–
CC1(C(=O)NNC(=S)NCC2CCCO2)CC1(Cl)Cl (stereo unspecified),–,18.4 µM (active)
CCC(C)CN1C(=O)CN(S(C)(=O)=O)CC1(C)C(=O)Nc1ccc2c(c1)OCCO2 (stereo unspecified),-11.4% (inactive),–
Nc1nc(SCC(=O)NCCN2CCOCC2)nc2sc3c(c12)CCC3,1.37% (inactive),–
c1ccc(CNc2ncnc3[nH]ncc23)cc1,–,20.6 µM (active)
Cc1ccc(C(=O)Nc2ccn(C)n2)cc1,6.62% (inactive),–
COc1cc2c(cc1NC(=O)CN1CCN(S(=O)(=O)c3ccc(F)cc3)CC1)oc1ccccc12,-14.8% (inactive),–
Cc1cc(C)c(S(=O)(=O)N2C=CC(C(F)(F)F)=NCC2)c(C)c1,2.91% (inactive),–
Cc1ccc(C(=O)N/C(=C\c2cn(C)c3ccccc23)C(=O)N2CCN(C)CC2)cc1,-15.1% (inactive),–
O=C(c1ccccc1F)N1CCN(S(=O)(=O)c2ccc(Br)cc2)CC1,-17.3% (inactive),–
Cc1ccc(C(=O)Cc2nnc(C)s2)cc1,-7.05% (inactive),–
CCCNC(=O)c1ccc(N2CCC3(CC2)CC(c2cccc(Br)c2)=NO3)c(NC(=O)c2ccco2)c1,–,5.17 µM (active)
Cc1cccc(N2CCN(C(=O)c3cc4c(=O)[nH]c5ccccc5c4n3C)CC2)c1C,–,18.4 µM (active)
O=C(NCc1ccccc1)C1CCCN(S(=O)(=O)c2cccs2)C1 (stereo unspecified),-3.4% (inactive),–
O=C(NC(Cc1ccccc1)C(=O)N1CCCC(C(F)(F)F)C1)c1ccccc1 (stereo unspecified),-9.26% (inactive),–
Cc1nn(CC(=O)NCc2ccccn2)c(C)c1[N+](=O)[O-],11.2% (inactive),–
CCCCc1ccc(NC(=S)NCCCN2CCOCC2)cc1,-16% (inactive),–
CN(N)c1nc(N2CCCC2)nc(N2CCCC2)n1,-2.65% (inactive),–
CCc1ccccc1NC(=S)Nc1cc(OC)c(NC(=O)C(C)C)cc1OC,-4.59% (inactive),–
COc1ccc(-c2csc(Cc3nc(O)cs3)n2)cc1,–,18.4 µM (active)
Cc1noc(C)c1NC(=O)Nc1ccc2c(c1)C(=O)N([C@H](C)CO)C[C@H](C)[C@@H](CN(C)C(=O)Nc1ccc(C(F)(F)F)cc1)O2,-8.79% (inactive),–
CCCCN(C)c1nnc(NC(=O)Nc2ccc(Br)c(C)c2)s1,-27.6% (inactive),–

Compound,"activity change, negative = growth inhibition",Potency
Cc1ccc(C)c(NS(=O)(=O)c2c(C)[nH]c(C)c2C(=O)N2CCCCC2)c1,-4.6% (inactive),–
CCCCn1c(=N)c(S(=O)(=O)c2ccccc2)cc2c(=O)n3cccc(C)c3nc21,0.133% (inactive),–
CCN(CC(=O)Nc1cc(Cl)ccc1C)C(=O)CN1C(=O)NC2(CCCC2)C1=O,6.84% (inactive),–
CC(C)(O)C1=C[N+](=O)CC=C1,-6.98% (inactive),–
CC(CO)N1CCS(=O)(=O)CC1 (stereo unspecified),9.38% (inactive),–
CC(=O)c1cc2c(cc1NC(=O)Cn1nc(-c3ccc(F)cc3)ccc1=O)OCO2,3.19% (inactive),–
Cc1cccc([C@@H]2[C@@H]3C(=O)N(C)C(=O)[C@@H]3[C@@H]3C(=O)Nc4ccccc4C(=O)N23)c1,0.49% (inactive),–
CC1Cc2ccccc2N1S(=O)(=O)c1c(N)n(C)c(=O)n(C)c1=O (stereo unspecified),-1.47% (inactive),–
O=S(=O)(NC1CC2CCC1C2)c1ccc(Cl)cc1 (stereo unspecified),–,inactive
Cc1cccc(C(C)C)c1NC(=O)COC(=O)C1CC(=O)N(Cc2ccccc2)C1 (stereo unspecified),-15.7% (inactive),–
CCOC(=O)C1CCN(C(=O)COc2cc(C)c(Br)c(C)c2)CC1,-20.6% (inactive),–
Cc1cc(C)c2nc(N3CCC(C(=O)NCCN4CCOCC4)CC3)sc2c1,-15.1% (inactive),–
COc1ccc(NC(=O)C(=O)NCC(=O)Nc2cccc(C(F)(F)F)c2)cc1,15.1% (inactive),–
CCN(CC)C(=O)COc1coc(CN2CCN(Cc3ccccc3)CC2)cc1=O,-2.36% (inactive),–
O=C(Nc1nncs1)c1cccc(S(=O)(=O)N2CCCCC2)c1,-15.7% (inactive),–
COC(=O)CSc1nccc(-c2cccs2)n1,3.52% (inactive),–
CCOc1ccc(-c2nnc(-c3ccco3)o2)cc1,-12% (inactive),–
Cc1cc(NC(=O)CS(=O)(=O)c2cn(C)c3ccccc23)no1,-8.42% (inactive),–
O=C(c1cccc(F)c1)N1CCC2(CCCN(Cc3ccncc3)C2)CC1,-20.6% (inactive),–
CC1(C)C=Cc2c(ccc(C(=O)/C=C/c3ccccc3)c2O)O1,–,7.94 µM (active)
CC1CCC2(CC1)NC(=O)N(CC(=O)c1cccn1C)C2=O (stereo unspecified),2.2% (inactive),–
CC(NC(=O)c1cccc(S(=O)(=O)N2CCc3ccccc3C2)c1)c1ccco1 (stereo unspecified),5.04% (inactive),–

Compound,"activity change, negative = growth inhibition",Potency
O=C(COCc1cc(-c2ccc3c(c2)OCO3)on1)N1CCN(c2cccc(Cl)c2)CC1,–,inactive and 18.4 µM (active)
CC1(C)C=Cc2c(ccc3c2OC[C@@H](c2ccc(O)cc2O)C3)O1,–,25.9 µM (active)
COc1ccc(CCNC(=O)c2ccc3c(c2)nc(C)n3-c2ccc(Br)cc2)cc1OC,–,20.6 µM (active)
COC(=O)C1C(=O)NCC1c1ccc(OC)cc1 (stereo unspecified),-2.03% (inactive),–
COn1c(=O)c(=O)n(OC)c2ccccc21,0.332% (inactive),–
O=C1NC[C@@H](c2ccccc2)OC(=O)[C@H](Cc2ccc(F)cc2)CC/C=C/C[C@H]1CC(=O)N(CCO)Cc1ccccc1,–,16.4 µM (active)
O=C(CN1CCN(S(=O)(=O)c2ccc3ccccc3c2)CC1)NC(=O)NC1CCCCC1,-16.3% (inactive),–
COc1ccc(C(=O)OCC(=O)N2CC(=O)Nc3ccccc32)cc1Br,-8.62% (inactive),–
Cc1ccc(OC(=O)c2ccccc2C(=O)OCC(F)(F)C(F)F)cc1,4.61% (inactive),–
CCc1nccn1CCC(=O)N1CCCC(N2CCN(c3ccccc3F)CC2)C1 (stereo unspecified),-6.03% (inactive),–
CCc1ccc(C(=O)COC(=O)c2ccco2)cc1,-1.65% (inactive),–
CC(C)[C@@H](C(=O)O)N(Cc1cccc(CN([C@H](C(=O)O)C(C)C)S(C)(=O)=O)c1)S(C)(=O)=O,-12.6% (inactive),–
O=C(c1[nH]ncc1-c1ccc(Cl)cc1)C1CO1 (stereo unspecified),–,1.03 µM (active)
c1ccc2c(C[n+]3csc4ccccc43)cccc2c1,–,0.92 µM (active)
CCCCn1c(N)c(N(CC)C(=O)c2ccccc2C(F)(F)F)c(=O)[nH]c1=O,3.08% (inactive),–
C/C(=N\NC(=O)NC1CCCCC1)c1ccc(OC(F)F)cc1OC(F)F,–,23.1 µM (active)
Cc1ccc(SCC(=O)Nc2ccc3oc(-c4ccccc4C)nc3c2)cc1,-26% (inactive),–
COc1ccc(OCCNS(=O)(=O)Cc2ccccc2)cc1,-12% (inactive),–
O=C(O)CSc1c2c(nc3cc(C(=O)Nc4cccc(C(F)(F)F)c4)ccc13)CCCC2,-7% (inactive),–
CCN1CC(CN(C)Cc2nc(-c3ccc(Cl)cc3)no2)CC1=O (stereo unspecified),–,16.4 µM (active)
CCCSc1ncc(Cl)c(C(=O)Nc2c(C(=O)Nc3ccccc3)oc3ccccc23)n1,-28.7% (inactive),–
Cc1ccc(Cl)cc1NC(=O)C(C)n1nnc2sc(-c3ccccc3)cc2c1=O (stereo unspecified),-17.5% (inactive),–
